Measurements reported in publication PMC5540273 (PLoS ONE, 2017).
Read-outs that look alike come from different tables or passages of the source.

Tests used:
JNK3 = test system: T1, JNK3; conditions: concentration: 1 μM, replicates: in singlicate; n = 1
T1 construct: gene MAPK10

KIT-autoinhibited = conditions: concentration: 1 μM, replicates: in singlicate; n = 1
KIT = conditions: concentration: 1 μM, replicates: in singlicate; n = 1
LATS1 = conditions: concentration: 1 μM, replicates: in singlicate; n = 1
LATS2 = conditions: concentration: 1 μM, replicates: in singlicate; n = 1
LCK = conditions: concentration: 1 μM, replicates: in singlicate; n = 1
LIMK1 = conditions: concentration: 1 μM, replicates: in singlicate; n = 1
LIMK2 = conditions: concentration: 1 μM, replicates: in singlicate; n = 1
LKB1 = test system: T2, LKB1; conditions: concentration: 1 μM, replicates: in singlicate; n = 1
T2 construct: gene STK11

LOK = test system: T3, LOK; conditions: concentration: 1 μM, replicates: in singlicate; n = 1
T3 construct: gene STK10

LRRK2 = conditions: concentration: 1 μM, replicates: in singlicate; n = 1
LTK = conditions: n = 1
LYN = conditions: concentration: 1 μM, replicates: in singlicate; n = 1
LZK = test system: T4, LZK; conditions: concentration: 1 μM, replicates: in singlicate; n = 1
T4 construct: gene MAP3K13

MAK = conditions: concentration: 1 μM, replicates: in singlicate; n = 1
MAP3K15 = conditions: concentration: 1 μM, replicates: in singlicate; n = 1
MAP3K1 = conditions: concentration: 1 μM, replicates: in singlicate; n = 1
MAP3K2 = conditions: concentration: 1 μM, replicates: in singlicate; n = 1
MAP3K3 = conditions: concentration: 1 μM, replicates: in singlicate; n = 1
MAP3K4 = conditions: concentration: 1 μM, replicates: in singlicate; n = 1
[1] = concentration: 1 μM, replicates: in singlicate
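Further: KINOMEscan kinase panel screen.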

## Cc1cccc2c(-c3ccncn3)c(-c3ccc(F)cc3)nn12 [GW515532]
JNK3
  %Inh: 74%
KIT-autoinhibited
  %Inh: 0%
KIT
  %Inh: 6%
LATS1
  %Inh: 0%
LATS2
  %Inh: 11%
LCK
  %Inh: 17%
LIMK1
  %Inh: 0%
LIMK2
  %Inh: 0%
LKB1
  %Inh: 0%
LOK
  %Inh: 0%
LRRK2
  %Inh: 53%
LTK; [1]
  %Inh: 0%
LYN
  %Inh: 0%
LZK
  %Inh: 0%
MAK
  %Inh: 57%
MAP3K15
  %Inh: 0%
MAP3K1
  %Inh: 0%
MAP3K2
  %Inh: 0%
MAP3K3
  %Inh: 0%
MAP3K4
  %Inh: 0%

## CS(=O)(=O)Cc1ccc(Nc2nccc(-c3c(-c4cccc(NC(=O)C5CCCCC5)c4)nn4ncccc34)n2)cc1 [GSK350559]
JNK3
  %Inh: 36%
KIT-autoinhibited
  %Inh: 14%
KIT
  %Inh: 88%
LATS1
  %Inh: 0%
LATS2
  %Inh: 48%
LCK
  %Inh: 23%
LIMK1
  %Inh: 22%
LIMK2
  %Inh: 14%
LKB1
  %Inh: 0%
LOK
  %Inh: 81%
LRRK2
  %Inh: 20%
LTK; 1 µM
  %Inh: 0%
LYN
  %Inh: 16%
LZK
  %Inh: 0%
MAK
  %Inh: 0%
MAP3K15
  %Inh: 38%
MAP3K1
  %Inh: 30%
MAP3K2
  %Inh: 15%
MAP3K3
  %Inh: 19%
MAP3K4
  %Inh: 11%

## O=C(Nc1n[nH]c2cc(-c3ccsc3)ccc12)C1CC1 [SB-732932]
JNK3
  %Inh: 30%
KIT-autoinhibited
  %Inh: 0%
KIT
  %Inh: 56%
LATS1
  %Inh: 2%
LATS2
  %Inh: 15%
LCK
  %Inh: 0%
LIMK1
  %Inh: 0%
LIMK2
  %Inh: 0%
LKB1
  %Inh: 0%
LOK
  %Inh: 3%
LRRK2
  %Inh: 0%
LTK; [1]
  %Inh: 0%
LYN
  %Inh: 4%
LZK
  %Inh: 52%
MAK
  %Inh: 41%
MAP3K15
  %Inh: 45%
MAP3K1
  %Inh: 23%
MAP3K2
  %Inh: 17%
MAP3K3
  %Inh: 5%
MAP3K4
  %Inh: 5%

## O=C1NC(=O)C(c2ccc(Cl)cc2)=C1Nc1ccc(O)cc1 [SB-340867]
JNK3
  %Inh: 0%
KIT-autoinhibited
  %Inh: 0%
KIT
  %Inh: 0%
LATS1
  %Inh: 17%
LATS2
  %Inh: 0%
LCK
  %Inh: 5%
LIMK1
  %Inh: 11%
LIMK2
  %Inh: 0%
LKB1
  %Inh: 13%
LOK
  %Inh: 0%
LRRK2
  %Inh: 0%
LTK; [1]
  %Inh: 0%
LYN
  %Inh: 8%
LZK
  %Inh: 0%
MAK
  %Inh: 7%
MAP3K15
  %Inh: 7%
MAP3K1
  %Inh: 0%
MAP3K2
  %Inh: 0%
MAP3K3
  %Inh: 11%
MAP3K4
  %Inh: 28%

## Cn1cncc1C(=O)NC1CCN(c2ccnc(Nc3ccc(F)cc3)n2)C1 (stereo not drawn) [GSK1379717]
JNK3
  %Inh: 13%
KIT-autoinhibited
  %Inh: 0%
KIT
  %Inh: 17%
LATS1
  %Inh: 25%
LATS2
  %Inh: 0%
LCK
  %Inh: 4%
LIMK1
  %Inh: 0%
LIMK2
  %Inh: 2%
LKB1
  %Inh: 0%
LOK
  %Inh: 0%
LRRK2
  %Inh: 0%
LTK; [1]
  %Inh: 6%
LYN
  %Inh: 0%
LZK
  %Inh: 0%
MAK
  %Inh: 22%
MAP3K15
  %Inh: 0%
MAP3K1
  %Inh: 2%
MAP3K2
  %Inh: 11%
MAP3K3
  %Inh: 0%
MAP3K4
  %Inh: 13%

## c1ccc(-c2ccnc3[nH]ccc23)cc1 [SB-693578]
JNK3
  %Inh: 11%
KIT-autoinhibited
  %Inh: 0%
KIT
  %Inh: 1%
LATS1
  %Inh: 0%
LATS2
  %Inh: 53%
LCK
  %Inh: 7%
LIMK1
  %Inh: 6%
LIMK2
  %Inh: 0%
LKB1
  %Inh: 0%
LOK
  %Inh: 0%
LRRK2
  %Inh: 44%
LTK; [1]
  %Inh: 0%
LYN
  %Inh: 0%
LZK
  %Inh: 11%
MAK
  %Inh: 0%
MAP3K15
  %Inh: 26%
MAP3K1
  %Inh: 19%
MAP3K2
  %Inh: 50%
MAP3K3
  %Inh: 5%
MAP3K4
  %Inh: 12%

## COc1ccc(CSc2nnc(-c3ccc4c(c3)CCO4)o2)cc1
JNK3
  %Inh: 0%
KIT-autoinhibited
  %Inh: 0%
KIT
  %Inh: 0%
LATS1
  %Inh: 0%
LATS2
  %Inh: 0%
LCK
  %Inh: 0%
LIMK1
  %Inh: 0%
LIMK2
  %Inh: 0%
LKB1
  %Inh: 6%
LOK
  %Inh: 0%
LRRK2
  %Inh: 0%
LTK; [1]
  %Inh: 0%
LYN
  %Inh: 0%
LZK
  %Inh: 3%
MAK
  %Inh: 0%
MAP3K15
  %Inh: 0%
MAP3K1
  %Inh: 0%
MAP3K2
  %Inh: 0%
MAP3K3
  %Inh: 0%
MAP3K4
  %Inh: 8%

## Fc1ccc(-c2nc3n(c2-c2ccncc2)CCS3)cc1 [GI98581]
JNK3
  %Inh: 98.7%
KIT-autoinhibited
  %Inh: 0%
KIT
  %Inh: 15%
LATS1
  %Inh: 2%
LATS2
  %Inh: 0%
LCK
  %Inh: 26%
LIMK1
  %Inh: 0%
LIMK2
  %Inh: 0%
LKB1
  %Inh: 11%
LOK
  %Inh: 0%
LRRK2
  %Inh: 14%
LTK; [1]
  %Inh: 22%
LYN
  %Inh: 0%
LZK
  %Inh: 3%
MAK
  %Inh: 63%
MAP3K15
  %Inh: 0%
MAP3K1
  %Inh: 13%
MAP3K2
  %Inh: 6%
MAP3K3
  %Inh: 0%
MAP3K4
  %Inh: 10%

## COc1cccc(CNC(=O)NC2CCN(c3ccnc(Nc4ccc(F)cc4)n3)C2)c1 (stereo not drawn) [GSK1379723]
JNK3
  %Inh: 11%
KIT-autoinhibited
  %Inh: 0%
KIT
  %Inh: 23%
LATS1
  %Inh: 10%
LATS2
  %Inh: 0%
LCK
  %Inh: 11%
LIMK1
  %Inh: 3%
LIMK2
  %Inh: 0%
LKB1
  %Inh: 0%
LOK
  %Inh: 0%
LRRK2
  %Inh: 25%
LTK; [1]
  %Inh: 59%
LYN
  %Inh: 0%
LZK
  %Inh: 0%
MAK
  %Inh: 23%
MAP3K15
  %Inh: 0%
MAP3K1
  %Inh: 7%
MAP3K2
  %Inh: 0%
MAP3K3
  %Inh: 0%
MAP3K4
  %Inh: 13%
